Compounds without any hit were thinned out: in the full panel of roughly 79,000, 15% have a hit. No stated cut-off is given here; in the data, active means growth inhibition above about 70%; inactive means the rest.
Legend:
[1] = NCI Yeast Anticancer Drug Screen. Data for the rad50 strain (AID 155);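 further: 0% = growth of vehicle-only cultures of the same strain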; settings: S. cerevisiae rad50 strain growth inhibition; at 50.0 µM; hits give high values
Method in brief: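 Compounds were tested on a yeast strain with an engineered DNA damage repair alteration; the reported value is growth inhibition normalised to vehicle treatment.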

[2] = NCI Yeast Anticancer Drug Screen. Data for the mec2-1 strain (AID 157); settings: S. cerevisiae mec2-1 strain, at 50.0 µM, hits give high values
Method in brief: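 Using mec2-1 yeast: add compound, measure growth, express inhibition versus vehicle-treated cultures.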

[3] = NCI Yeast Anticancer Drug Screen. Data for the sgs1 mgt1 strain (AID 161);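 further: 0% = growth of cultures given vehicle only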; settings: S. cerevisiae sgs1 mgt1 strain, at 50.0 µM, hits give high values
Method in brief: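 Percent growth inhibition was derived by comparing compound-exposed mutant yeast with vehicle-exposed cultures. The strain carries alterations in DNA damage repair.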

[4] = NCI Yeast Anticancer Drug Screen. Data for the cln2 rad14 strain (AID 165);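 further: 0% = growth equal to vehicle treated cultures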; settings: S. cerevisiae cln2 rad14 strain, at 50.0 µM, hits give high values
Method in brief: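 Yeast strain cln2 rad14, bearing defects in cell cycle control and DNA repair, serves as the test system; values reflect growth inhibition compared with vehicle.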

[5] = NCI Yeast Anticancer Drug Screen. Data for the bub3 strain (AID 167); settings: S. cerevisiae bub3 mutant strain, at 50.0 µM, hits give high values
Method in brief: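 Growth of a checkpoint-deficient yeast mutant is measured after compound exposure. Values represent inhibition relative to vehicle.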

[6] = NCI Yeast Anticancer Drug Screen. Data for the mlh1 rad18 strain (AID 175); settings: S. cerevisiae mlh1 rad18 strain growth inhibition; at 50.0 µM; hits give high values
Method in brief: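 Steps: expose repair-defective yeast to compound; measure growth; express inhibition against vehicle-treated controls.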

Measured: growth inhibition

CCC(=O)/C=C/C1=C(C)CCCC1(C)C
inactive: [1] -9.95% | [2] -9.65% | [3] 6.25% | [4] -5.8% | [5] 5.8% | [6] -13.4%

CC(C)OC(=O)CC#N
inactive: [1] -4.55% | [2] -9.55% | [3] -7.7% | [4] -28.7% | [5] 0.6% | [6] 14.8%

CC1(C(=O)Sc2ccccc2)OC1(C)c1ccccc1 (centres undefined)
inactive: [1] -8.5% | [2] 7.65% | [3] 4.85% | [4] -28.1% | [5] 14.8% | [6] 18.1%

OCC1OC(n2cc(I)c3c(Cl)ncnc32)C(O)C1O (centres undefined)
inactive: [1] 0.7% | [2] -15.4% | [3] -4.05% | [4] -36.8% | [5] 1.6% | [6] 3.95%

CCOC(=O)NC(=S)NC(C)c1ccccc1 (centres undefined)
inactive: [1] -10.2% | [2] 10.6% | [3] 35.5% | [4] -8.85% | [5] 15% | [6] 1.15%

NNC(=O)N/N=C/c1cccc(O)c1
inactive: [1] -11.7% | [2] -2.35% | [3] -21.4% | [4] -12.1% | [5] 1.1% | [6] -19.4%

CCOP(=O)(OCC)c1nc(Cl)nc(Cl)c1SC(F)(F)F
inactive: [1] 33.3% | [2] 11.3% | [3] 14.5% | [4] 13.2% | [5] -4.4% | [6] 25.2%

c1ccc2c(c1)CCC2
inactive: [1] 12.1% | [2] -10.2% | [3] -23.1% | [4] 1.55% | [5] -18.1% | [6] -6.6%

C[N+](C)(C)Cc1ccc2ccccc2c1CC(O)(c1ccccc1)c1ccccc1
inactive: [1] 16.6% | [2] -0.6% | [3] 19.1% | [4] 4.85% | [5] 1.95% | [6] 9.8%

CC1CCCCC12OCCO2 (centres undefined)
inactive: [1] -13.9% | [2] -31.4% | [3] 3.3% | [4] 1.75% | [5] -20.3% | [6] -3.75%

O=C(O)CS(=O)(=O)c1nc2ccccc2[nH]1
inactive: [1] -27.3% | [2] 20.6% | [3] -7.75% | [4] -57.6% | [5] 10.8% | [6] -14.8%

Cc1ccc2c(c1)C(=O)c1ccccc1C2=O
inactive: [1] 7.8% | [2] 1.05% | [3] 1.9% | [4] 11.9% | [5] 52% | [6] 6%

CN(C)CCOC(=S)S
inactive: [1] 1.85% | [2] -0.4% | [3] -9.3% | [4] 1.5% | [5] 10.3% | [6] -1%

COC(=O)c1nn(-c2ccccc2)c2nc3ccccc3c-2c1C(=O)OC
inactive: [1] 39.8% | [2] 17% | [3] 31% | [4] 18.5% | [5] 20.9% | [6] 36.5%

Cc1ccc(C)c(NC(=O)CC/C(=N\NC(=O)c2c(O)ccc3ccccc23)C(C)C(=O)c2ccc(O)cc2)c1 (centres undefined)
inactive: [1] 10.2% | [2] 36.5% | [3] -5.55% | [4] 12.6% | [5] 16.1% | [6] 20.8%

N#CCCN(N)S(=O)(=O)c1ccccc1
inactive: [1] 3.7% | [2] 7.65% | [3] 0% | [4] -34.7% | [5] 2.85% | [6] -0.2%

O=C1c2ccccc2C(=O)C2C3c4ccccc4C(c4ccccc43)C12 (centres undefined)
inactive: [1] -60.4% | [2] -61% | [3] -53.8% | [4] -9.2% | [5] -54.7% | [6] -57.5%

Cc1c(C(=O)O)n2cnnc2c2ccccc12
inactive: [1] 22.8% | [2] 4% | [3] -38.1% | [4] 11.9% | [5] -15.8% | [6] 1.5%

COc1ccc(Nc2nc3ccccc3nc2-c2cccs2)cc1
inactive: [1] 5.2% | [2] -3.8% | [3] 23.5% | [4] -1.45% | [5] 14.3% | [6] 17.3%

Reference: PubChem BioAssay (NCI)
